Results filed as inconclusive are left out. The source made the active and inactive calls. Calls follow the shape of the dose curve; as a rule, active = well fitted inhibition curve with a large enough effect; inconclusive = small, poorly fitted or top-dose-only effect; inactive = no such curve, though single readings can be large or run the other way.
Also: nearly all actives have a fitted effect of over 60% in size.
Potency is read from the fitted curve at half-maximal effect.

Cytochrome P450 2C19 (Homo sapiens), sequence (P33261 whole entry, looked up): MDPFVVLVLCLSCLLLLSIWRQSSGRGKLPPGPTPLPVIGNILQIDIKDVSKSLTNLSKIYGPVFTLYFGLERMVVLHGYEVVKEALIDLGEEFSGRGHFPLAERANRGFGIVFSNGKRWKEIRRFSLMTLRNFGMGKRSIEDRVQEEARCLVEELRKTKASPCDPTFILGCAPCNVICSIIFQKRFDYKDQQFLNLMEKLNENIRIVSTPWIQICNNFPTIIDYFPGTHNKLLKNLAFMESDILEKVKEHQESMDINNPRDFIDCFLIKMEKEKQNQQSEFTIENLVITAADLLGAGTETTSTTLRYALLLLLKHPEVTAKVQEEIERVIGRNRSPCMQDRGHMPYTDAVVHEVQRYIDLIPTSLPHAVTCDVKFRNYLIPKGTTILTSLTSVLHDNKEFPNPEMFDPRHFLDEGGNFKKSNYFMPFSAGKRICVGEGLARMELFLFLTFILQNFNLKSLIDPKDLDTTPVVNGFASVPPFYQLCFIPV
Cytochrome P450 2D6 (Homo sapiens), sequence (P10635 whole entry, looked up): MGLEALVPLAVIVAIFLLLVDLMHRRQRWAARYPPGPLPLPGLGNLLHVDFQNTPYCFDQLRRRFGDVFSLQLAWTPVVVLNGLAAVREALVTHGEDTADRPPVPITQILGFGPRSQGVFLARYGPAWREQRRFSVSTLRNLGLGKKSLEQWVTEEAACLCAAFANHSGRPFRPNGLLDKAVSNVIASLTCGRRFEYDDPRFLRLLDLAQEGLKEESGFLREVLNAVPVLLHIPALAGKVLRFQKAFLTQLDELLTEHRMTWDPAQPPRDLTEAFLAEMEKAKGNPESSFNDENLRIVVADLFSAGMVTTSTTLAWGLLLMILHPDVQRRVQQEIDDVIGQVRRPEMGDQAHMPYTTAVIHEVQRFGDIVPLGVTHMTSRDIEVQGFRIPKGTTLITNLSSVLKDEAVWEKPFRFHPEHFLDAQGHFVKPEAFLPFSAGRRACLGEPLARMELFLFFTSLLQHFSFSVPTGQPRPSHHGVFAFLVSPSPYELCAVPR

One assay addresses Cytochrome P450 2D6 (Homo sapiens) (UniProt P10635). The assay can be described thus: qHTS Assay for Inhibitors and Substrates of Cytochrome P450 2D6 (AID 891). To be noted: recombinant CYP2D6, luciferin-ME EGE luminescence; series mostly up to 11.4 µM. The gist of the method:
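Human CYP2D6 (5 nM) with 30 uM Luciferin-ME EGE (at Km) in 100 mM KPO4, compound preincubated 10 min, then NADPH regeneration system for 60 min at room temperature. Luciferin read by luminescence; normalized to 1.43 uM quinidine.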
On the technique in general: In qHTS, concentration-response curves come from the screen itself.
Turning to `COc1ccc(O[C@H]2C=C[C@@H](c3ccccc3)O[C@@H]2CO/N=C(\C)CCN2CCCc3nc(C)c(C)cc32)cc1`, the Potency is 3.16 µM (active). The same measure, in the same setting: then `OCC1OC(c2ccc3c(c2)OCO3)C=CC1Oc1cc(Cl)cc(Cl)c1` (configuration not stated), with 3.16 µM (active); and `C/C=C/OC(=O)NC(c1ccccc1)[C@@]1(C(=O)OCC)CCCC1=O` (some centres not stated), with “inactive”. The same measure, in the same setting: then `CCCCC#CC1C=CC(Oc2ccc(OC)cc2)C(CO)O1` (configuration not stated), with “inactive”; and `CC(C)(C)c1ccc(OC2C(O)COC2/C=C/C#Cc2ccccc2)cc1` (configuration not stated), with “inactive”.

A further assay concerns the target Cytochrome P450 2C19 (Homo sapiens) (UniProt P33261). The assay can be described thus: qHTS Assay for Inhibitors and Substrates of Cytochrome P450 2C19 (AID 899). To be noted: recombinant CYP2C19, luciferin-H EGE luminescence; series mostly up to 11.4 µM. The method in brief:
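5nM enzyme + 10uM Luciferin-H EGE (=KM), 50mM KPO4; cpd pin-transferred, 10 min 37C; NADPH regen, 60 min 37C; stopped w/ luciferin detection reagent, 20 min; luminescence. Normalized to 57uM ketoconazole (AC100).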
As to `C=CCc1cccc(C2C(C)CCC3C(=O)N4C(Cc5c([nH]c6ccccc56)C4c4cc(OC)c(OC)c(OC)c4)C(=O)N32)c1` (configuration not stated), the Potency result was “inactive”.

Turning to `COc1ccc(O[C@H]2C=C[C@@H](c3ccccc3)O[C@@H]2CO/N=C(\C)CCN2CCCCc3nc(C)c(C)cc32)cc1`, the Potency was 2.51 µM (active). With `COc1ccc(O[C@H]2C=C[C@@H](c3ccccc3)O[C@H]2COC(=O)CC/C(C)=N\O[C@@H](C)c2cn([C@H]3COC[C@H]3O)nn2)cc1`, the Potency is 2.51 µM (active).

Turning to `COC(=O)C[C@@H]1O[C@H]1[C@H](C)[C@@H](OC)C(C)C`, the Potency is 3.98 µM (active). For `COC(=O)C/C=C\[C@@H](C)[C@@H](/C=N\OC[C@@H]1O[C@H](c2ccccc2)C=C[C@@H]1Oc1ccc(OC)cc1)NS(=O)(=O)c1ccc(C)cc1`, the Potency was 0.398 µM (active). For `CC(=O)OCC1OC(c2ccc3c(c2)OCO3)C=CC1OC(C)=O` (configuration not stated), the Potency is 0.316 µM (active). Same read-out and setting: in the case of `COc1ccc(O[C@H]2C=C[C@@H](c3ccccc3)O[C@@H]2CO/N=C(\C)CCN2CCCc3nc(C)c(C)cc32)cc1` it was 0.398 µM (active).

(Values after PubChem BioAssay (NCATS).)
